Consider 21 compounds from PubChem BioAssay (NCATS).

Results filed as inconclusive are left out. Unmarked numbers belong to inactive results. The source made the active and inactive calls. The call rests on the fitted dose curve; in most records, active means well fitted curve in the direction sought with a large enough effect; inconclusive means small, poorly fitted or top-dose-only effect, or another doubt; inactive means no such curve, though single readings can be large; an effect the other way counts as inactive or inconclusive.

Test [1] concerns the target Rap guanine nucleotide exchange factor 3 (Homo sapiens) (UniProt O95398). As to the kind of experiment: Confirmatory qHTS for antagonist of cAMP-regulated guanine nucleotide exchange factor 3 (EPAC1) (AID 1645880). Further: nearly all actives have a fitted effect of over 55% in size. Further: potency means the concentration at half of the fitted maximal effect.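 On activity, negative = inhibition: plate controls were DMSO only for no effect and full effect of the ATA control for full effect.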 The following applies: EPAC1 Rap1B-BODIPY-GDP exchange, fluorescence; activity, negative = inhibition: at 115 µM (top of the series). In short, it runs like this:
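Nucleotide exchange uses 100 nM EPAC1, 250 nM RAP1B-BODIPY-GDP and 50 uM GDP, with compounds in a concentration-titration series. After 5 min at room temperature, fluorescence (480 nm ex/540 nm em) is read every 5 min for 30 min. Data are normalized to control ATA and DMSO.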
For orientation: In qHTS, concentration-response curves come from the screen itself.

The target is the same in test [2]. As to the kind of experiment: Confirmatory qHTS for agonist of cAMP-regulated guanine nucleotide exchange factor 3 (EPAC1) (AID 1645881). Further: nearly all actives have a fitted effect of over 75% in size. Further: potency means the concentration at half of the fitted maximal effect.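 On activation: EPAC1 catalysed release of BODIPY-GDP from Rap1B seen as fluorescence loss; 100% = effect of cAMP agonist control.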
The target in test [3] is Rap guanine nucleotide exchange factor 4 (Homo sapiens) (UniProt Q8WZA2). As to the kind of experiment: Confirmatory qHTS for agonist of cAMP-regulated guanine nucleotide exchange factor 4 (EPAC2) (AID 1645884). Further: nearly all actives have a fitted effect of over 65% in size. Further: potency means the concentration at half of the fitted maximal effect. On activation: on the % scale 0 is the no-effect control and ±100 the full control effect.
Test [4] shares this target. Briefly: Confirmatory qHTS for antagonist of cAMP-regulated guanine nucleotide exchange factor 4 (EPAC2) (AID 1645885). Further: nearly all actives have a fitted effect of over 25% in size. Further: potency means the concentration at half of the fitted maximal effect. On activity change, negative = inhibition: on the % scale 0 is the no-effect control and ±100 the full control effect.
In test [5] the target is Rap guanine nucleotide exchange factor 3 (Homo sapiens) (UniProt O95398). As to the kind of experiment: Counterscreen qHTS for antagonist of cAMP-regulated guanine nucleotide exchange factor 3 (EPAC1) (AID 1645888). Further: % of control where 0% means no effect. In short, it runs like this: (§1)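 Measured: fluorescence of BODIPY-GDP bound to Rap1B, which falls as exchange proceeds. Conditions include 50 uM competing GDP, 5 and 30 min reads, and a later cAMP challenge for antagonist detection.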
In general terms: Counterscreens check selectivity or assay interference.

For test [6] the target is unchanged. Briefly: Counterscreen qHTS for agonist of cAMP-regulated guanine nucleotide exchange factor 3 (EPAC1) (AID 1645889). Further: nearly all actives have a fitted effect of over 40% in size. Further: potency means the concentration at half of the fitted maximal effect. On activation: % of control where 0% means no effect. In a few lines: as §1

Rap guanine nucleotide exchange factor 3 (Homo sapiens), sequence (O95398 whole entry, looked up): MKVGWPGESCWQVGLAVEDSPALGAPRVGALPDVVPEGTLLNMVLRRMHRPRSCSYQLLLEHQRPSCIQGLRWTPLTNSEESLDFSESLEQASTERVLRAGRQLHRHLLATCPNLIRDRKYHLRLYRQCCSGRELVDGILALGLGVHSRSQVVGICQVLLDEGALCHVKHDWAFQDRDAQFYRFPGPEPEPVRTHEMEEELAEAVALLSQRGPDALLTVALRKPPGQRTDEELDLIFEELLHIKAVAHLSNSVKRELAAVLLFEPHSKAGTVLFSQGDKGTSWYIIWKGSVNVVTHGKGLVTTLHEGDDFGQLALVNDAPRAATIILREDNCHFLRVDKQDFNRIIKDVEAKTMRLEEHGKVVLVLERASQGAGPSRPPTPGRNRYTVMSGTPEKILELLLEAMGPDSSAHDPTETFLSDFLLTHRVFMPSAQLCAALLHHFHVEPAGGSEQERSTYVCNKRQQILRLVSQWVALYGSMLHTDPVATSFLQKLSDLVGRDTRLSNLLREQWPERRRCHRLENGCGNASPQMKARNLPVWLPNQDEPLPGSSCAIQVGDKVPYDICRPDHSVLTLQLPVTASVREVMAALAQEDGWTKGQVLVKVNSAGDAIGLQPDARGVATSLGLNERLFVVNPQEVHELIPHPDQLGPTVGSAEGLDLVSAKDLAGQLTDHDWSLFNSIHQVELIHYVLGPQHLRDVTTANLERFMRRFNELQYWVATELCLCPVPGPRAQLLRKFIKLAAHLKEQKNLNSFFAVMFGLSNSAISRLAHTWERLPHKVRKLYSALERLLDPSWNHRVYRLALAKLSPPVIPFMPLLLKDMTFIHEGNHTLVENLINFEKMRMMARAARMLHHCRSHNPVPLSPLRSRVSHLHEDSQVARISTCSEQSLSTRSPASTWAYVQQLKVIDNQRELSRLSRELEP
Rap guanine nucleotide exchange factor 4 (Homo sapiens), sequence (Q8WZA2 whole entry, looked up): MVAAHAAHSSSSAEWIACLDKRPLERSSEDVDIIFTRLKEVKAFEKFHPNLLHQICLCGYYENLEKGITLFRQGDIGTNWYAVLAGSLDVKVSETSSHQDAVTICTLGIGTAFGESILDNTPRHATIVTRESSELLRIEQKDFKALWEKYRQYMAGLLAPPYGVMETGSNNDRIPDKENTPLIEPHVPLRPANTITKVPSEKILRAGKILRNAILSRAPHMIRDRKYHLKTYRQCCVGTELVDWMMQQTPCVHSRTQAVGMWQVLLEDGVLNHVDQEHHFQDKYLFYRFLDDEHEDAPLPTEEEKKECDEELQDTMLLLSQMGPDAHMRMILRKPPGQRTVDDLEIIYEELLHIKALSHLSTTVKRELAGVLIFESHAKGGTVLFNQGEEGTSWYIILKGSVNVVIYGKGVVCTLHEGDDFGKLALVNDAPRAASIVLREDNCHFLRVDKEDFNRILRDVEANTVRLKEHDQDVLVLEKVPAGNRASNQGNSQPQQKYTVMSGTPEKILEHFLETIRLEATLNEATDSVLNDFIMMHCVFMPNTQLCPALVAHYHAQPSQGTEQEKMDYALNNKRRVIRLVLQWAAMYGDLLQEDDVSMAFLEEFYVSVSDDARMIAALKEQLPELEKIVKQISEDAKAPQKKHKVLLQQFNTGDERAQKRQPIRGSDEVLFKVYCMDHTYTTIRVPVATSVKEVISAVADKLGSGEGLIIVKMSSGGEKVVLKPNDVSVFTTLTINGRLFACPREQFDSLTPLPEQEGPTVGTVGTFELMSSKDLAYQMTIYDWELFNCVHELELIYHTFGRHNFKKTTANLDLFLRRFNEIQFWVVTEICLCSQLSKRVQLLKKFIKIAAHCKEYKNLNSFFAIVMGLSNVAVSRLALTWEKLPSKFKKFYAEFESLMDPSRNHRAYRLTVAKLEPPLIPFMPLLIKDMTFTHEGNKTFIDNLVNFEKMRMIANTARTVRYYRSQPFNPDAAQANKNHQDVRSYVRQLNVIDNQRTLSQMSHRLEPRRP

As for `Cc1nn(C(=O)c2ccco2)c(C)c1Sc1ccccc1`, the Potency entry in test [1], in test [2], in test [3], in test [5] and in test [6] was “inactive” throughout. Also, the Potency in test [4] is 10.7 µM (active).
Regarding `CC(=O)Nc1cc(C(=O)NCc2ccco2)ccc1Sc1ccc(C)cc1`, the Potency entry in test [1], in test [2] and in test [4] was “inactive” throughout. Also, the activation is 3.77% [at 17.1 µM, percent relative to cAMP agonist control] in test [3] and 6.12% [at 30.8 µM] in test [6]. For the same compound, the activity change, negative = inhibition in test [5] was -18.4% [at 30.8 µM].
For `COc1cccc(CN(C)CC(=O)Nc2c(C)cccc2C(C)C)c1`, the Potency entry in test [1], in test [2] and in test [4] was “inactive” in each case. Moreover, the activation in test [3] is 9.26% [at 17.1 µM, percent relative to cAMP agonist control]; in test [6], 14.6% [at 30.8 µM]. The activity change, negative = inhibition in test [5] is -8.13% [at 30.8 µM].
With `CC(C)(C)N(NC(=O)Nc1ccc(F)cc1)C(=O)c1ccccc1`, the Potency result in test [1], in test [2] and in test [4] was “inactive” each time. Further, the activation is 0.121% [at 17.1 µM, percent relative to cAMP agonist control] in test [3] and 0.382% [at 30.8 µM] in test [6]. In addition, the activity change, negative = inhibition in test [5] was -14.2% [at 30.8 µM].
As to `COC(=O)CCNC(=O)NC(CCC(C)C)c1c(-n2cccc2)sc2c1CCN(C)C2` (stereo unspecified), the Potency entry in test [1], in test [2], in test [3], in test [4], in test [5] and in test [6] was “inactive” throughout.
Take `CC[C@]12c3[nH]c4cc(-c5ccco5)ccc4c3CCN1C(=O)[C@@H](CC(=O)NCCCOC)C[C@@H]2C(=O)N1CCN(C(=O)C2CC2)CC1`: the Potency result in test [1], in test [2] and in test [4] was “inactive” each time. The activation in test [3] is 9.39% [at 17.1 µM, percent relative to cAMP agonist control]; in test [6], -1.13% [at 30.8 µM]. Further, in test [5], the activity change, negative = inhibition is -21.4% [at 30.8 µM].
As to `COc1ccc(-c2cc(C(F)(F)F)nc(SCC(=O)N3CCCCC3C)n2)cc1OC` (stereo unspecified), the Potency entry in test [1], in test [2], in test [3], in test [5] and in test [6] was “inactive” throughout. In addition, the outcome in test [4] is “inactive [at 12.7 µM]”.
For `CCOc1cc2c3c(c1)C(C)=CC(C)(C)N3C(=O)C2=O`, the Potency entry in test [1], in test [2] and in test [4] was “inactive” each time. Further, the activation was -1.35% [at 17.1 µM, percent relative to cAMP agonist control] in test [3] and 25% [at 30.8 µM] in test [6]. The activity change, negative = inhibition in test [5] is -14.8% [at 30.8 µM].
Regarding `CCN(CC)c1ccc2c(c1)OC(N)=C(C#N)C2c1cccnc1` (stereo unspecified), the Potency entry in test [1] and in test [5] was “inactive” throughout. For the same compound, the Potency in test [2] was 89.1 µM (active); in test [3], 100 µM (active); in test [4] it was 75.7 µM (active); in test [6], 35.5 µM (active).
On to `COc1cccc2c1OC1(C)CC2/C(=C(\C)O)C(=O)N1` (stereo unspecified), for which the Potency result in test [1], in test [2], in test [3], in test [4], in test [5] and in test [6] was “inactive” throughout.
With `O=C1NC(=S)S/C1=C\c1ccc(SCc2ccccc2)o1`, in test [1], the Potency was 21.3 µM (active). For the same compound, the Potency entry in test [2], in test [3], in test [4], in test [5] and in test [6] was “inactive” in each case.
Take `O=C(CC(=O)NC1CCCCC1)N/N=C/c1ccc(Cl)cc1`: the Potency entry in test [1], in test [2], in test [3], in test [4], in test [5] and in test [6] was “inactive” throughout.
With `COc1ccc(S(=O)(=O)NC(CCSC)C(=O)NC2CCCCC2)cc1` (stereo unspecified), the Potency entry in test [1], in test [2], in test [3], in test [4], in test [5] and in test [6] was “inactive” each time.
On to `CCCCNC(=O)c1cc(-c2ccc3c(c2)OCO3)on1`, for which the Potency entry in test [1], in test [2], in test [3], in test [4], in test [5] and in test [6] was “inactive” in each case.
As to `COCCn1c(-c2ccc(Br)cc2)csc1=Nc1cccnc1`, the Potency result in test [1], in test [2], in test [3], in test [4], in test [5] and in test [6] was “inactive” each time.
On to `COC(=O)COc1ccc(C(c2c(C)[nH][nH]c2=O)c2c(C)[nH][nH]c2=O)cc1`, for which the Potency entry in test [1], in test [2], in test [3], in test [4], in test [5] and in test [6] was “inactive” in each case.
On to `CC1CCCN(C(=O)c2cccc(S(=O)(=O)Nc3cc(C(F)(F)F)ccc3Cl)c2)C1` (stereo unspecified), for which the Potency was 21.3 µM (active) in test [1] and 26.9 µM (active) in test [4]. For the same compound, the Potency result in test [2], in test [3], in test [5] and in test [6] was “inactive” each time.
Take `C/C(CC(=O)Nc1ccc2ccccc2c1)=N\NC(=O)c1ccc(O)c(O)c1`: the Potency in test [1] was 53.6 µM (active). In addition, the Potency result in test [2], in test [3], in test [4], in test [5] and in test [6] was “inactive” throughout.
Take `COc1ccc(C2c3ccsc3CCN2C(C)=O)cc1` (stereo unspecified): the Potency result in test [1], in test [2], in test [3], in test [4], in test [5] and in test [6] was “inactive” each time.
For the compound `COC(=O)[C@H](CC(C)C)NC(=O)CC[C@H]1O[C@@H](n2ccc(=O)[nH]c2=O)[C@H](O)[C@@H]1O`, the Potency entry in test [1], in test [2], in test [3], in test [4], in test [5] and in test [6] was “inactive” each time.
Regarding `CC(=O)Nc1c(C)nn(-c2ccccc2)c1N1CCC(C(=O)NCc2cccc(F)c2)CC1`, the Potency result in test [1], in test [2], in test [3], in test [4], in test [5] and in test [6] was “inactive” each time.
